Compounds without any hit were thinned out: in the full panel of roughly 79,000, 15% have a hit. Values without a mark were called inactive. Activity calls are given as the source filed them. Cut-off read from the data, not from the text of the source: active = growth inhibition above about 70%; inactive = the rest.
Legend:
[1] = NCI Yeast Anticancer Drug Screen. Data for the rad50 strain (AID 155);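 note: 0% = growth of vehicle-only cultures of the same strain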; conditions: S. cerevisiae rad50 strain growth inhibition, stronger effect = higher value
Summary of the method: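 A DNA repair-deficient yeast mutant serves as the test organism; compound-induced growth inhibition is calculated against vehicle-treated cells.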

[2] = NCI Yeast Anticancer Drug Screen. Data for the mec2-1 strain (AID 157); conditions: S. cerevisiae mec2-1 strain, stronger effect = higher value
Summary of the method: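 Cells of the genetically defined mec2-1 yeast strain are incubated with test compound. Inhibition of growth is calculated against vehicle-treated controls.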

[3] = NCI Yeast Anticancer Drug Screen. Data for the sgs1 mgt1 strain (AID 161);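 note: 0% = growth of cultures given vehicle only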; conditions: S. cerevisiae sgs1 mgt1 strain, stronger effect = higher value
Summary of the method: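 Read-out: growth inhibition vs vehicle controls. Cells: mutant yeast strain deficient in DNA damage repair.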

[4] = NCI Yeast Anticancer Drug Screen. Data for the cln2 rad14 strain (AID 165);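 note: 0% = growth equal to vehicle treated cultures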; conditions: S. cerevisiae cln2 rad14 strain, stronger effect = higher value
Summary of the method: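 The screen exposed genetically defined yeast (cln2 rad14) to test compounds and scored growth inhibition relative to vehicle-treated controls.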

[5] = NCI Yeast Anticancer Drug Screen. Data for the bub3 strain (AID 167); conditions: S. cerevisiae bub3 mutant strain, stronger effect = higher value
Summary of the method: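 Inhibition values come from growth of compound-treated mutant yeast normalised to vehicle-treated controls.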

[6] = NCI Yeast Anticancer Drug Screen. Data for the mlh1 rad18 strain (AID 175); conditions: S. cerevisiae mlh1 rad18 strain growth inhibition, stronger effect = higher value
Summary of the method: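 Compound-treated yeast growth, normalised to vehicle controls. Strain bears defined DNA repair mutations.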

[7] = at 5.0 µM (retest, dose inferred, filed as 0.5)
[8] = at 50.0 µM (retest, dose inferred, filed as 5.0)

| Structure (SMILES) | growth inhibition [1, 7] | growth inhibition [1, 8] | growth inhibition ([1]; at 50.0 µM) | growth inhibition [2, 7] | growth inhibition [2, 8] | growth inhibition ([2]; at 50.0 µM) | growth inhibition [3, 7] | growth inhibition [3, 8] | growth inhibition ([3]; at 50.0 µM) | growth inhibition [4, 7] | growth inhibition [4, 8] | growth inhibition ([4]; at 50.0 µM) | growth inhibition [5, 7] | growth inhibition [5, 8] | growth inhibition ([5]; at 50.0 µM) | growth inhibition [6, 7] | growth inhibition [6, 8] | growth inhibition ([6]; at 50.0 µM) |
| --- | --- | --- | --- | --- | --- | --- | --- | --- | --- | --- | --- | --- | --- | --- | --- | --- | --- | --- |
| N#CC1Oc2ccccc2N1C(=O)c1ccccc1 (centres undefined) | 2% | 12% | 33% | 0% | 7% | 54.1% | -3% | -4% | 36% | -6% | 0% | -0.55% | -8% | 48% | 77.3% (active) | 2% | 4% | 64.3% |
| CCCCC(CCc1ccccc1)(C(=O)O)c1ccccc1 (centres undefined) | 88% (active) | 99% (active) | 99.4% (active) | 87% (active) | 99% (active) | 99.5% (active) |  |  |  | 88% (active) | 99% (active) | 99% (active) | 72% (active) | 99% (active) | 99.5% (active) | 92% (active) | 99% (active) | 99.4% (active) |
| CC(C)C(=O)NNc1ccccc1 | 28% | 77% (active) | 93.1% (active) | 1% | 57% | 34.2% | 18% | 70% (active) | 87.2% (active) | 15% | 67% | 93.2% (active) | 21% | 95% (active) | 70.4% (active) | 39% | 92% (active) | 83.2% (active) |
| COC(=O)c1c(C(N)=O)c(C)n(NC(=O)c2ccccc2)c1C | -6% | 4% | 5.75% | -5% | -1% | 2.7% | -6% | 0% | 11.1% | -4% | 6% | 38.9% |  |  |  | -4% | 0% | 11.5% |
| CCN(CC)C(=O)C1(OC(C)=O)CCCCC1 | 0% | 0% | -2.4% | -21% | -1% | -5.65% |  |  |  | 3% | 0% | 36.8% | -6% | -2% | 2.1% | 1% | 0% | -80.8% |
| CC(C)/C(Cl)=N\OC(=O)Nc1ccc(S(N)(=O)=O)cc1 | 15% | 30% | 12.7% | 26% | 28% | 18.8% | 2% | -23% | 68% |  |  |  | 7% | 26% | 77.2% (active) | 22% | 38% | -38.8% |
| CN1c2ccccc2C(C)(C)C12C=Cc1cc(O)ccc1O2 (centres undefined) | 20% | 31% | 70.8% (active) | 9% | 10% | 47.6% | 8% | 38% | 61.9% | 14% | 23% | 35.6% |  |  |  | -15% | 33% | 54.1% |
| C[n+]1c(-c2cccc(OCCOCCOc3cccc(-c4c5cc(N)ccc5c5ccc(N)cc5[n+]4C)c3)c2)c2cc(N)ccc2c2ccc(N)cc21 | 36% | 96% (active) | 85.5% (active) | 6% | 95% (active) | 82.7% (active) | 25% | 97% (active) | 81.3% (active) | 10% | 59% | 62.9% | 22% | 94% (active) | 78.8% (active) | 35% | 95% (active) | 86.5% (active) |
| C[n+]1c(-c2cccc(OCCCCCCCCOc3cccc(-c4c5cc(N)ccc5c5ccc(N)cc5[n+]4C)c3)c2)c2cc(N)ccc2c2ccc(N)cc21 | 99% (active) | 97% (active) | 85.3% (active) | 99% (active) | 99% (active) | 88.2% (active) |  |  |  | 98% (active) | 97% (active) | 89.8% (active) | 99% (active) | 98% (active) | 88.5% (active) | 96% (active) | 97% (active) | 89.3% (active) |
| CC/C(=N\NS(=O)(=O)c1ccc(C)cc1)c1cccc(OC)c1 | 34% | 47% | 69.6% | 12% | 37% | 40.6% | 50% | 90% (active) | 88.8% (active) | 37% | 78% (active) | 51.2% |  |  |  | 36% | 87% (active) | 92.2% (active) |
| COc1ccc2c(c1)C(=O)C(Br)CC2 (centres undefined) | 16% | 98% (active) | 25.4% | 12% | 99% (active) | 66.6% | 2% | 55% | 71.2% (active) |  |  |  | 32% | 99% (active) | 70% | 13% | 99% (active) | 65.8% |
| COc1ccc(C2CC(CO)ON2c2ccccc2)cc1 (centres undefined) | -17% | 7% | 98% (active) | -14% | -9% | 98.5% (active) | -1% | -15% | 98.4% (active) | -23% | -18% | 97.9% (active) | -21% | -33% | 98.5% (active) | -6% | 1% | 98.8% (active) |
| Nc1ccc2ccccc2c1Cc1c(O)ccc2ccccc12 | 9% | 96% (active) | 99.2% (active) | 0% | 98% (active) | 98.8% (active) |  |  |  | 1% | 88% (active) | 84.5% (active) | 0% | 63% | 88.8% (active) | 6% | 88% (active) | 95.7% (active) |
| O=C1C(=O)N(C(=O)c2ccc(Cl)c(Cl)c2)c2ccc(Cl)cc21 | -6% | -4% | 13.6% | -9% | 2% | 24.4% | -7% | 6% | 35.2% | -9% | -20% | 10.8% | -6% | 56% | 91.6% (active) | -8% | 12% | 64% |
| O=C(O)CSc1nc(-c2ccccc2)c(-c2ccccc2)n1-c1ccccn1 | 1% | 5% | 76.2% (active) | -6% | -10% | 40.5% | -12% | 4% | 82.8% (active) |  |  |  | -13% | -9% | 47.4% | 8% | 6% | 11.2% |
| CS(=O)(=O)OCCN(CCOS(C)(=O)=O)c1ccc(C=Nc2cccc(Cl)c2)cc1 | 35% | 90% (active) | 92.7% (active) | 40% | 91% (active) | 86.5% (active) |  |  |  | 17% | 86% (active) | 71.3% (active) | 1% | 50% | 43% | 70% (active) | 95% (active) | 96.7% (active) |
| COc1ccc(CC[N+]2(C)COc3cc4oc(=O)cc(C)c4cc3C2)cc1OC (centres undefined) | 5% | 9% | -42.5% | 0% | -14% | -33.5% | 0% | -6% | -27.9% |  |  |  | -8% | 0% | -20.9% | 9% | 7% | -32.5% |
| CC#CS(=O)(=O)c1ccccc1 | 1% | 40% | 74.7% (active) | -1% | 52% | 85.5% (active) |  |  |  | 3% | 23% | 13.9% | 0% | 19% | 6.35% | 36% | 87% (active) | 66.6% |
| O=C1CCCc2cc3c(nc21)C(=O)CCC3 | -8% | -3% | 14.7% | -11% | 0% | 12.6% | 3% | 0% | 13.1% | -7% | 2% | 47.7% |  |  |  | 10% | -9% | 2.5% |
| CC1CC(c2ccccc2)CC(C)N1c1ccc2ccccc2c1 (centres undefined) | 9% | 82% (active) | 77.8% (active) | 13% | 74% (active) | 69.3% | 1% |  | 77% (active) | 5% | 61% | 36.4% |  |  |  | 2% | 84% (active) | 93.3% (active) |
